# Experiments:
# H1975 [1] = test: area under confluence curve of compound monotherapy; compare to DMSO control AUC of the same experiment (AUC (confluence x time, arbitrary))
# Summary of the method: (§1)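 EGFR-mutant adenocarcinoma lines (RPMI 1640, 10% FBS, 37 °C, 5% CO2) were seeded at 20,000–30,000 cells/well in 48-well plates and next day given test compound alone at one dose (highest with <50% parental inhibition, or 1 uM), refreshed after PBS washes every 3–4 days, then drug-free from DTP stage (10–21 days). IncuCyte confluence was tracked until EGFR-inhibitor-only wells regrew. Area under the confluence curve came from Prism (median of triplicates where run), beside same-experiment vehicle AUC.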
# HCC2279 [2] = test: as above
# Summary of the method: as §1
# HCC2935 [3] = test: as above
# Summary of the method: as §1
# HCC4006 [4] = test: as above
# Summary of the method: as §1
# HCC827 [5] = test: as above
# Summary of the method: as §1
# II-18 [6] = test: as above
# Summary of the method: as §1
# H1975 [7] = test: area under confluence curve of osimertinib + compound combination regimen (DTP regrowth); compare to osimertinib-only DTP control AUC of the same experiment (AUC (confluence x time, arbitrary))
# Summary of the method: (§2)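 The area under the IncuCyte confluence–time curve, calculated in Prism and taken as the median of triplicates where available, is the value reported. It was measured in EGFR-mutant NSCLC lines that received the EGFR inhibitor either alone, followed by a test compound, or together with a fixed-dose test compound until the persister stage (10–21 days) and then drug-free medium. Medium was refreshed every 3–4 days until the inhibitor-only wells were confluent again.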
# HCC2279 [8] = test: as above
# Summary of the method: as §2
# HCC2935 [9] = test: as above
# Summary of the method: as §2
# HCC4006 [10] = test: as above
# Summary of the method: as §2
# HCC827 [11] = test: as above
# Summary of the method: as §2
# II-18 [12] = test: as above
# Summary of the method: as §2
smiles,measurement,setting,value
COc1nnc2ccc(N3CCC(c4ccc(OCCN5CCN(C)C(=O)[C@H]5C)cc4)CC3)nn12,area under confluence curve,"H1975 [1]; 300 nM, DMSO control AUC in same experiment: 14522",6020
same,area under confluence curve,"HCC2279 [2]; 300 nM, DMSO control AUC in same experiment: 27284",21500
same,area under confluence curve,"HCC2935 [3]; 300 nM, DMSO control AUC in same experiment: 11459",13000
same,area under confluence curve,"HCC4006 [4]; 30 nM, DMSO control AUC in same experiment: 10921",6660
same,area under confluence curve,"HCC827 [5]; 300 nM, DMSO control AUC in same experiment: 48895",42000
same,area under confluence curve,"II-18 [6]; 30 nM, DMSO control AUC in same experiment: 18996",14400
Cc1nc(N2CCC3(CC2)CO[C@@H](C)[C@H]3N)c(CO)nc1-c1cccc(Cl)c1Cl,area under confluence curve,"H1975 [1]; 1000 nM, DMSO control AUC in same experiment: 15857",17200
same,area under confluence curve,"HCC2279 [2]; 1000 nM, DMSO control AUC in same experiment: 14404",12100
same,area under confluence curve,"HCC2935 [3]; 1000 nM, DMSO control AUC in same experiment: 19215",19100
same,area under confluence curve,"HCC4006 [4]; 1000 nM, DMSO control AUC in same experiment: 18415",19200
same,area under confluence curve,"HCC827 [5]; 1000 nM, DMSO control AUC in same experiment: 21320",14900
same,area under confluence curve,"II-18 [6]; 1000 nM, DMSO control AUC in same experiment: 11834",3600
C[C@@H](Oc1cc(-c2cnn(C3CCNCC3)c2)cnc1N)c1c(Cl)ccc(F)c1Cl [Crizotinib] + C=CC(=O)Nc1cc(Nc2nccc(-c3cn(C)c4ccccc34)n2)c(OC)cc1N(C)CCN(C)C [osimertinib],area under confluence curve,"H1975 [7]; test compound dose 1000 nM, dosing schedule: sequential, osimertinib-only DTP control AUC in same experiment: 22968, DMSO control AUC in same experiment: 15857",9770
same,area under confluence curve,"H1975 [7]; test compound dose 1000 nM, dosing schedule: upfront, osimertinib-only DTP control AUC in same experiment: 27164, DMSO control AUC in same experiment: 15857",9330
same,area under confluence curve,"HCC2279 [8]; test compound dose 1000 nM, dosing schedule: sequential, osimertinib-only DTP control AUC in same experiment: 26096, DMSO control AUC in same experiment: 14404",23100
same,area under confluence curve,"HCC2279 [8]; test compound dose 1000 nM, dosing schedule: upfront, osimertinib-only DTP control AUC in same experiment: 33120, DMSO control AUC in same experiment: 14404",32900
same,area under confluence curve,"HCC2935 [9]; test compound dose 1000 nM, dosing schedule: sequential, osimertinib-only DTP control AUC in same experiment: 22314, DMSO control AUC in same experiment: 19215",21400
same,area under confluence curve,"HCC2935 [9]; test compound dose 1000 nM, dosing schedule: upfront, osimertinib-only DTP control AUC in same experiment: 29846, DMSO control AUC in same experiment: 19215",33400
same,area under confluence curve,"HCC4006 [10]; test compound dose 1000 nM, dosing schedule: sequential, osimertinib-only DTP control AUC in same experiment: 12791, DMSO control AUC in same experiment: 18415",12500
same,area under confluence curve,"HCC4006 [10]; test compound dose 1000 nM, dosing schedule: upfront, osimertinib-only DTP control AUC in same experiment: 17269, DMSO control AUC in same experiment: 18415",13000
same,area under confluence curve,"HCC827 [11]; test compound dose 1000 nM, dosing schedule: sequential, osimertinib-only DTP control AUC in same experiment: 15330, DMSO control AUC in same experiment: 21320",10400
same,area under confluence curve,"HCC827 [11]; test compound dose 1000 nM, dosing schedule: upfront, osimertinib-only DTP control AUC in same experiment: 20798, DMSO control AUC in same experiment: 21320",15000
same,area under confluence curve,"II-18 [12]; test compound dose 1000 nM, dosing schedule: sequential, osimertinib-only DTP control AUC in same experiment: 8624, DMSO control AUC in same experiment: 11834",1450
same,area under confluence curve,"II-18 [12]; test compound dose 1000 nM, dosing schedule: upfront, osimertinib-only DTP control AUC in same experiment: 10856, DMSO control AUC in same experiment: 11834",10800
CCn1nc(C2CCN(C(=O)CCO)CC2)nc1-c1cnc(N)c(-c2nnc(C(C)(C)C)o2)n1,area under confluence curve,"H1975 [1]; 1000 nM, DMSO control AUC in same experiment: 20657",18200
same,area under confluence curve,"HCC2279 [2]; 1000 nM, DMSO control AUC in same experiment: 9426",11400
same,area under confluence curve,"HCC2935 [3]; 1000 nM, DMSO control AUC in same experiment: 13875",11700
same,area under confluence curve,"HCC4006 [4]; 1000 nM, DMSO control AUC in same experiment: 16638",17000
same,area under confluence curve,"HCC827 [5]; 1000 nM, DMSO control AUC in same experiment: 27404",27500
same,area under confluence curve,"II-18 [6]; 1000 nM, DMSO control AUC in same experiment: 18482",14200
NC1(C(=O)N[C@@H](CCO)c2ccc(Cl)cc2)CCN(c2nc[nH]c3nccc2-3)CC1 [Capivasertib] + C=CC(=O)Nc1cc(Nc2nccc(-c3cn(C)c4ccccc34)n2)c(OC)cc1N(C)CCN(C)C [osimertinib],area under confluence curve,"H1975 [7]; test compound dose 300 nM, dosing schedule: sequential, osimertinib-only DTP control AUC in same experiment: 9919, DMSO control AUC in same experiment: 26010",1840
same,area under confluence curve,"H1975 [7]; test compound dose 300 nM, dosing schedule: upfront, osimertinib-only DTP control AUC in same experiment: 15327, DMSO control AUC in same experiment: 26010",3990
same,area under confluence curve,"HCC2279 [8]; test compound dose 300 nM, dosing schedule: sequential, osimertinib-only DTP control AUC in same experiment: 20224, DMSO control AUC in same experiment: 29252",13700
same,area under confluence curve,"HCC2279 [8]; test compound dose 300 nM, dosing schedule: upfront, osimertinib-only DTP control AUC in same experiment: 43517, DMSO control AUC in same experiment: 29252",38900
same,area under confluence curve,"HCC2935 [9]; test compound dose 300 nM, dosing schedule: sequential, osimertinib-only DTP control AUC in same experiment: 9121, DMSO control AUC in same experiment: 11459",5940
same,area under confluence curve,"HCC2935 [9]; test compound dose 300 nM, dosing schedule: upfront, osimertinib-only DTP control AUC in same experiment: 12748, DMSO control AUC in same experiment: 11459",10300
same,area under confluence curve,"HCC4006 [10]; test compound dose 300 nM, dosing schedule: sequential, osimertinib-only DTP control AUC in same experiment: 22375, DMSO control AUC in same experiment: 16794",17000
same,area under confluence curve,"HCC4006 [10]; test compound dose 300 nM, dosing schedule: upfront, osimertinib-only DTP control AUC in same experiment: 24440, DMSO control AUC in same experiment: 16794",12500
same,area under confluence curve,"HCC827 [11]; test compound dose 300 nM, dosing schedule: sequential, osimertinib-only DTP control AUC in same experiment: 8266, DMSO control AUC in same experiment: 27404",5490
same,area under confluence curve,"HCC827 [11]; test compound dose 300 nM, dosing schedule: upfront, osimertinib-only DTP control AUC in same experiment: 13929, DMSO control AUC in same experiment: 27404",9340
same,area under confluence curve,"II-18 [12]; test compound dose 300 nM, dosing schedule: sequential, osimertinib-only DTP control AUC in same experiment: 3520, DMSO control AUC in same experiment: 13556",3590
same,area under confluence curve,"II-18 [12]; test compound dose 300 nM, dosing schedule: upfront, osimertinib-only DTP control AUC in same experiment: 6532, DMSO control AUC in same experiment: 13556",2040
C[C@@]1(C(=O)Nc2ccc(F)nc2)CCCN1c1nc(Nc2cc(C3CC3)n[nH]2)c2cccn2n1,area under confluence curve,"H1975 [1]; 100 nM, DMSO control AUC in same experiment: 16540",17600
same,area under confluence curve,"HCC2279 [2]; 100 nM, DMSO control AUC in same experiment: 14404",15900
same,area under confluence curve,"HCC2935 [3]; 100 nM, DMSO control AUC in same experiment: 19215",20700
same,area under confluence curve,"HCC4006 [4]; 100 nM, DMSO control AUC in same experiment: 18415",20100
same,area under confluence curve,"HCC827 [5]; 100 nM, DMSO control AUC in same experiment: 21320",21300
same,area under confluence curve,"II-18 [6]; 100 nM, DMSO control AUC in same experiment: 11834",9980

# Source: the supplement of paper PMC9794691
